The record followed here is PubChem BioAssay (EPA / NIEHS).

The AC50 is the concentration at which the activity in the assay is half-maximal.

Each structure is given as a SMILES string. Inconclusive results are not listed. Active and inactive are the calls of the source. Rule for the calls: active = hit-call score of the fitted dose curve at least 0.9, where 1 is the maximum; inconclusive = response in the unintended direction; inactive = score below 0.9.

Sequence of Nuclear receptor subfamily 1 group I member 2 (Mus musculus) (O54915 whole entry, looked up, the tested form may be a part): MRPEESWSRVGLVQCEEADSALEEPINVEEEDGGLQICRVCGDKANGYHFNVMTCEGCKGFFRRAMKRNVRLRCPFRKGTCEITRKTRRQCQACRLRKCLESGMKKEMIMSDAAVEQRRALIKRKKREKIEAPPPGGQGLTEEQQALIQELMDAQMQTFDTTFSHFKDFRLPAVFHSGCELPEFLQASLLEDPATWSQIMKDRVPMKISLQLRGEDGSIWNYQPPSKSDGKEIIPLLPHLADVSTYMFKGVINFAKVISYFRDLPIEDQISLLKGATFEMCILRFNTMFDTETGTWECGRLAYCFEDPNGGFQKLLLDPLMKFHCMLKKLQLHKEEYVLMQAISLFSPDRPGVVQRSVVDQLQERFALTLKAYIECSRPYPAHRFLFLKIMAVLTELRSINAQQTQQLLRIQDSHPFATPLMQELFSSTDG
Sequence of mouse Peroxisome Proliferator-activated Receptor gamma (PPARg), Pparg (gene 19016) (P37238 whole entry, looked up, the tested form may be a part): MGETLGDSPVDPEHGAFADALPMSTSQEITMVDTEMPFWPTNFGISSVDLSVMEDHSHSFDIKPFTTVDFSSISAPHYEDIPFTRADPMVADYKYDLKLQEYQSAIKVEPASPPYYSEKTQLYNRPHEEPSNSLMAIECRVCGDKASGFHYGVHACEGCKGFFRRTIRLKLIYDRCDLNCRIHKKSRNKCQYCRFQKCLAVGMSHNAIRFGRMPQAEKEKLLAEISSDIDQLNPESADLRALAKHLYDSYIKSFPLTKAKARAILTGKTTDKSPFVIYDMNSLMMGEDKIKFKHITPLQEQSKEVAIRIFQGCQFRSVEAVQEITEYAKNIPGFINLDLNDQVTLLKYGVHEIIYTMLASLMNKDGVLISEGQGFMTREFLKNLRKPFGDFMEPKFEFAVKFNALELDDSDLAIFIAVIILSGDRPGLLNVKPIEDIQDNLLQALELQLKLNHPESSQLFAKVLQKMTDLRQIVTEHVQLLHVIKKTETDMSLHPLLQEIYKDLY

The target in the first test is Peroxisome proliferator-activated receptor gamma (Homo sapiens) (UniProt P37231). Put plainly: ATG_hPPARg_XSP1: Attagene TRANS-FACTORIAL Multi-Species (XSP1) HepG2 Assay for human Peroxisome Proliferator-activated Receptor gamma (PPARg) (AID 2283800). A digest of the protocol: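 Reporter mRNA induction, measured by RT-PCR with capillary electrophoresis 24 h after dosing, scored as gain over DMSO. Transfected HepG2 cells express exogenous NR-Gal4 chimeras driving GAL4-UAS reporters; medium includes 3 nM 6-alpha-fluorotestosterone.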
Sequence of Peroxisome proliferator-activated receptor gamma (Homo sapiens) (P37231 whole entry, looked up, the tested form may be a part): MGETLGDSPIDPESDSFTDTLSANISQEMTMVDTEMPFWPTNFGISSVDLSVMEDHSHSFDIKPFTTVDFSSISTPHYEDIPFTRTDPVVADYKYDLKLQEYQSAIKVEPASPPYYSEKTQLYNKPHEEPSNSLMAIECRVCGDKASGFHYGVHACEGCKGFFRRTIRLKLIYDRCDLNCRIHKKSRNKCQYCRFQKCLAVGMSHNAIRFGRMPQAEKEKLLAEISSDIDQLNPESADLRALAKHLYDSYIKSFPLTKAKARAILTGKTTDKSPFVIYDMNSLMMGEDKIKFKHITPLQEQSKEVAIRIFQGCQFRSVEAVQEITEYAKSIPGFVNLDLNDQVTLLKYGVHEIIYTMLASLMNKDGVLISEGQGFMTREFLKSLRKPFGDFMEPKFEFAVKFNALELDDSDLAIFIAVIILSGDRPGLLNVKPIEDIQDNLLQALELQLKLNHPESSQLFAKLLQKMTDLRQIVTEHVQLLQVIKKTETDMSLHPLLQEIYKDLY
Consider `C[C@]12CCC(=O)C=C1CC[C@@H]1[C@@H]2CC[C@]2(C)C(=O)CC[C@@H]12`, for which the outcome was inactive.
`CC(C)(c1ccccc1)c1ccc(O)cc1`: the outcome was inactive.
Regarding `Clc1ccc(C(c2ccccc2Cl)C(Cl)(Cl)Cl)cc1` (stereo not given), the outcome was inactive.

The next test relates to zebrafish Peroxisome Proliferator-activated Receptor gamma (PPARg), gene 557037. Description: ATG_zfPPARg_XSP1: Attagene TRANS-FACTORIAL Multi-Species (XSP1) HepG2 Assay for zebrafish Peroxisome Proliferator-activated Receptor gamma (PPARg) (AID 2283801). Summed up:
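Trans-activation readout of chimeric zebrafish PPARg–GAL4 in transiently transfected human HepG2 cells, 24 h chemical exposure (medium includes 3 nM 6-alpha-fluorotestosterone). Reporter transcripts measured by RT-PCR and capillary electrophoresis, fitted as gain over DMSO.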
As for `C[C@]12CCC(=O)C=C1CC[C@@H]1[C@@H]2CC[C@]2(C)C(=O)CC[C@@H]12`, the outcome was inactive.
As for `CC(C)(c1ccccc1)c1ccc(O)cc1`, the result was inactive.
Take `ClC(Cl)=C(c1ccc(Cl)cc1)c1ccc(Cl)cc1`: the result was inactive.

For the next test, the target named is mouse Peroxisome Proliferator-activated Receptor gamma (PPARg), Pparg (gene 19016) (UniProt P37238). Put plainly: ATG_mPPARg_XSP1: Attagene TRANS-FACTORIAL Multi-Species (XSP1) HepG2 Assay for mouse Peroxisome Proliferator-activated Receptor gamma (PPARg) (AID 2283802). Summed up:
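Readout is reporter mRNA induction, measured by RT-PCR with 6-FAM labelling, HpaI digestion and capillary electrophoresis, 24 h post-dose relative to DMSO. Transient multi-reporter transfection of human HepG2 with mouse PPARg–GAL4 fusion; 3 nM 6-alpha-fluorotestosterone included.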
For the compound `CC(C)(c1ccccc1)c1ccc(O)cc1`, the compound was called inactive.
Take `ClC(Cl)=C(c1ccc(Cl)cc1)c1ccc(Cl)cc1`: the compound was classed as inactive.
Consider `Oc1ccc(C(c2ccc(O)cc2)(C(F)(F)F)C(F)(F)F)cc1`, for which the AC50 was 33400 nM (active).

In a further test the target is Nuclear receptor subfamily 1 group I member 2 (Mus musculus) (UniProt O54915). Put plainly: ATG_mPXR_XSP1: Attagene TRANS-FACTORIAL Multi-Species (XSP1) HepG2 Assay for mouse Pregnane X Receptor (PXR) (AID 2283803). Summed up:
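Transiently transfected HepG2 cells expressing a receptor-Gal4 chimera drive a GAL4-UAS reporter; 3 nM 6-alpha-fluorotestosterone included. Reporter mRNA read 24 h post-dose by RT-PCR and capillary electrophoresis; gain of signal relative to DMSO.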
On to `C[C@]12CCC(=O)C=C1CC[C@@H]1[C@@H]2CC[C@]2(C)C(=O)CC[C@@H]12`, for which the AC50 is 2300 nM (active).
As to `CC(C)(c1ccccc1)c1ccc(O)cc1`, the result was inactive.
For the compound `C[C@]12CCC(=O)C=C1CC[C@@H]1[C@@H]2CC[C@@]2(C)[C@H]1CC[C@]2(C)O`, the call was inactive.
As to `ClC(Cl)=C(c1ccc(Cl)cc1)c1ccc(Cl)cc1`, the compound was called inactive.
On to `Clc1ccc(C(c2ccccc2Cl)C(Cl)(Cl)Cl)cc1` (stereo not given), for which the AC50 is 2030 nM (active).
Take `Oc1ccc(C(c2ccc(O)cc2)(C(F)(F)F)C(F)(F)F)cc1`: the compound was classed as inactive.
